# Test results reported in paper PMC11062922 (Nature Chemical Biology, 2023).
# Read-outs that look alike come from different tables or passages of the source.
# Assays:
# Design in all cases: species or system human, MV4-11 + K-562 + COLO205 + SK-N-BE2 + OVCAR-8
# STK3 = details: read-out: apparent Kd, n = 1
# CSNK1A1 = details: read-out: apparent Kd, n = 1
# HCK = details: read-out: apparent Kd; compound concentrations: 100 nM and 1000 nM (sheet 'Samples'), CATDS: 4.52340510871738E-2; n = 1
# SRC = details: read-out: apparent Kd; compound concentrations: 100 nM and 1000 nM (sheet 'Samples'), CATDS: 5.0295032408805701E-2; n = 1
# PRKX = details: read-out: apparent Kd, n = 1
# BCR = details: read-out: apparent Kd; compound concentrations: 100 nM and 1000 nM (sheet 'Samples'), CATDS: 2.3215110623404499E-2; n = 1
# EPHA2 = details: read-out: apparent Kd; compound concentrations: 100 nM and 1000 nM (sheet 'Samples'), CATDS: 2.1099204097422001E-2; n = 1
# PTK6 = details: read-out: apparent Kd; compound concentrations: 100 nM and 1000 nM (sheet 'Samples'), CATDS: 1.9530380694073899E-2; n = 1
# RIOK2 = details: read-out: apparent Kd, n = 1
# CDK17 = details: read-out: apparent Kd, n = 1
# MAPK8 = details: read-out: apparent Kd, n = 1
# PRKAA2 = details: read-out: apparent Kd; compound concentrations: 100 nM and 1000 nM (sheet 'Samples'), CATDS: 2.2132106558792702E-2; n = 1
# STK16 = details: read-out: apparent Kd, compound concentrations: 100 nM and 1000 nM (sheet 'Samples'), n = 1
# ROCK2 = details: read-out: apparent Kd, n = 1
# TNIK = details: read-out: apparent Kd, n = 1
# CSNK1E = details: read-out: apparent Kd, n = 1
# [1] = compound concentrations:100 nM and 1000 nM (sheet 'Samples')
compound,measurement,setting,value
CN(C)c1ccc2c(c1)/C(=C/Nc1ccc(S(N)(=O)=O)cc1)C(=O)N2 [GW416469X],potency estimated from few doses,"STK3; compound concentrations: 100 nM and 1000 nM (sheet 'Samples'), CATDS: 7.8286215558842895E-2",1330 nM
COc1ccc(Nc2nccc(NCCNC(=O)Nc3cc(C)ccc3C)n2)cc1 [GSK1379899A],potency estimated from few doses,"CSNK1A1; compound concentrations: 100 nM and 1000 nM (sheet 'Samples'), CATDS: 3.9039606822866203E-2",2320 nM
same,potency estimated from few doses,HCK,1500 nM
same,potency estimated from few doses,SRC,1150 nM
Nc1nccc(-c2ccc3c(N)n[nH]c3c2)n1 [GSK1034945A],potency estimated from few doses,PRKX; [1],1040 nM
Cl.Cn1c(=O)c(Cc2ccccc2F)cc2cnc(NC3CCOCC3)nc21 [RO3305377-001],potency estimated from few doses,BCR,783 nM
same,potency estimated from few doses,EPHA2,976 nM
same,potency estimated from few doses,PTK6,1190 nM
Nc1nc(-c2ccc3c(N)n[nH]c3c2)cc(N2CCCC(NC(=O)c3ccccc3)C2)n1 (centres unmarked) [GSK2286775B],potency estimated from few doses,RIOK2; [1],1860 nM
O=C1N=C(N[C@H](CO)c2ccccc2)S/C1=C\c1ccc2ncccc2c1 [RO4554339-000],potency estimated from few doses,"PRKX; compound concentrations: 100 nM and 1000 nM (sheet 'Samples'), CATDS: 0.109723190232525",705 nM
CNCC1CCn2c(c(C3=C(c4cn(C)c5ccccc45)C(=O)NC3=O)c3ccccc32)C1 (centres unmarked) [RO0318676-000],potency estimated from few doses,"CDK17; compound concentrations: 100 nM and 1000 nM (sheet 'Samples'), CATDS: 2.8092729884281801E-2",1740 nM
CN[C@H](C#Cc1c(F)ccc2c1/C(=C/c1[nH]ccc1OC)C(=O)N2)CO.Cl [RO0283049-001],potency estimated from few doses,"CDK17; compound concentrations: 100 nM and 1000 nM (sheet 'Samples'), CATDS: 2.52216381525E-2",797 nM
same,potency estimated from few doses,"MAPK8; compound concentrations: 100 nM and 1000 nM (sheet 'Samples'), CATDS: 2.3865575859687099E-2",951 nM
same,potency estimated from few doses,PRKAA2,1240 nM
same,potency estimated from few doses,STK16; CATDS: 2.2828381206070801E-2,1110 nM
same,potency estimated from few doses,"STK3; compound concentrations: 100 nM and 1000 nM (sheet 'Samples'), CATDS: 2.5923871339058099E-2",733 nM
COc1cc[nH]c1/C=C1\C(=O)Nc2ccc([N+](=O)[O-])c(N3CC[C@@H](O)C3)c21 [RO0504985-000],potency estimated from few doses,"CDK17; compound concentrations: 100 nM and 1000 nM (sheet 'Samples'), CATDS: 2.9599513328136099E-2",2050 nM
same,potency estimated from few doses,STK16; CATDS: 3.4591069451125701E-2,1100 nM
CC(C)(CO)CNC(=O)c1ccc2c(c1)/C(=N/Nc1ccc(S(N)(=O)=O)cc1)C(=O)N2 [GW301784X],potency estimated from few doses,CDK17; [1],212 nM
CCn1c(-c2nonc2N)nc2cncc(C(=O)N3CC[C@H](N)C3)c21.Cl [SB-772077-B],potency estimated from few doses,PRKX; [1],177 nM
same,potency estimated from few doses,ROCK2; [1],11.6 nM
CNc1nccc(-c2ccc3c(N)n[nH]c3c2)n1 [GSK2206003A],potency estimated from few doses,"RIOK2; compound concentrations: 100 nM and 1000 nM (sheet 'Samples'), CATDS: 5.2095061468969701E-2",1360 nM
CC(C)N1CC(=O)N(C)c2cnc(Nc3cccc(S(=O)(=O)CCN4CCOCC4)c3)nc21 [BI00009348],potency estimated from few doses,STK16; CATDS: 5.8221493759355002E-2,1180 nM
COc1cc2ncn(-c3cc(OCc4ccccc4S(C)(=O)=O)c(C#N)s3)c2cc1OC [GSK319347A],potency estimated from few doses,"TNIK; compound concentrations: 100 nM and 1000 nM (sheet 'Samples'), CATDS: 7.3332449024222507E-2",2280 nM
Cl.Cl.NC[C@H](CC1CCCCC1)NC(=O)c1ccc(-c2ccnc3[nH]ccc23)s1.NC[C@H](CC1CCCCC1)NC(=O)c1ccc(-c2ccnc3[nH]ccc23)s1 [GSK1581428A],potency estimated from few doses,PRKX; [1],14.8 nM
same,potency estimated from few doses,ROCK2; [1],22.8 nM
Cl.Cl.NCC(NC(=O)c1cc(-c2ccnc3[nH]ccc23)cs1)c1ccccc1.NCC(NC(=O)c1cc(-c2ccnc3[nH]ccc23)cs1)c1ccccc1 (centres unmarked) [GSK1229959A],potency estimated from few doses,"CSNK1A1; compound concentrations: 100 nM and 1000 nM (sheet 'Samples'), CATDS: 1.7292199039589701E-2",1760 nM
same,potency estimated from few doses,"PRKX; compound concentrations: 100 nM and 1000 nM (sheet 'Samples'), CATDS: 6.1031439007252199E-2",21.6 nM
same,potency estimated from few doses,"ROCK2; compound concentrations: 100 nM and 1000 nM (sheet 'Samples'), CATDS: 0.12516480015121101",6.2 nM
NS(=O)(=O)c1ccc(NC=C2C(=O)Nc3ccc4ncsc4c32)cc1 [GW589933X],potency estimated from few doses,"CDK17; compound concentrations: 100 nM and 1000 nM (sheet 'Samples'), CATDS: 2.5834512792532401E-2",479 nM
same,potency estimated from few doses,"CSNK1E; compound concentrations: 100 nM and 1000 nM (sheet 'Samples'), CATDS: 1.7679596648165999E-2",1500 nM
same,potency estimated from few doses,"STK3; compound concentrations: 100 nM and 1000 nM (sheet 'Samples'), CATDS: 3.1819272048607197E-2",295 nM
same,potency estimated from few doses,"TNIK; compound concentrations: 100 nM and 1000 nM (sheet 'Samples'), CATDS: 5.8590994029209698E-2",89.2 nM
COc1cccc(C2=C(c3c(C)n(C)c4ccccc34)C(=O)NC2=O)c1 [RO3300167-000],potency estimated from few doses,"STK3; compound concentrations: 100 nM and 1000 nM (sheet 'Samples'), CATDS: 0.106754068539186",824 nM
NS(=O)(=O)c1ccc(N/C=C2\C(=O)Nc3ccc4ncsc4c32)cc1 [GW297361X],potency estimated from few doses,"CDK17; compound concentrations: 100 nM and 1000 nM (sheet 'Samples'), CATDS: 3.2920302363338198E-2",1410 nM
same,potency estimated from few doses,"STK3; compound concentrations: 100 nM and 1000 nM (sheet 'Samples'), CATDS: 4.8533419751013301E-2",558 nM
same,potency estimated from few doses,"TNIK; compound concentrations: 100 nM and 1000 nM (sheet 'Samples'), CATDS: 3.6664419763171099E-2",1050 nM
CCn1c(-c2nonc2N)nc2cncc(Br)c21 [SB-738004],potency estimated from few doses,ROCK2; [1],84.1 nM
Cc1occc1-c1nc(N)c(OC[C@@H](N)Cc2c[nH]c3ccccc23)cc1-c1cc2c(C)n[nH]c2cn1 [GSK1660450B],potency estimated from few doses,CSNK1E; [1],144 nM
same,potency estimated from few doses,STK3; [1],93.5 nM
same,potency estimated from few doses,TNIK; [1],696 nM
Cc1cccc(-c2cc(-c3c[nH]nc3-c3ccccn3)ccn2)c1 [GW679395X],potency estimated from few doses,CSNK1A1; [1],1810 nM
same,potency estimated from few doses,MAPK8; [1],1610 nM
same,potency estimated from few doses,RIOK2; [1],1630 nM
